TRHR agonist: TRH receptor (human) agonism | P34981 | TRHR cells, calcium flux fluo-8, FDSS agonist mode | activation, % at 2 µM | 360,000 tested, 0.18% active | AID 493084; note: 0% is about no effect
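Fluo-8-loaded TRHR cells; 10 s baseline, compound added, kinetic Ca2+ fluorescence read 1/s, agonist mode.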
TRHR enhancer: TRH receptor (human) allosteric enhancement. TRHR cells, fluo-8 calcium fluorescence, EC20 TRH enhancement. 360,000 tested, 0.66% active. P34981. enhancement, % at 2 µM. AID 493056; in the data active = enhancement above about 30%; note: 0% is about no effect
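TRHR-expressing cells loaded with fluo-8 calcium dye were read kinetically (ex 480/em 530) during compound addition, then stimulated with an EC20 of TRH (10 nM final). Enhancement of the Gq-mediated intracellular calcium response was scored.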
GRP78 ERSR act: ER stress response induction in glioma. AID 602332. U87-MG GRP78 promoter luciferase reporter, 16 h. 420,000 tested, 0.02% active. Potency, µM, for the others: top-dose activation, usual class: activators; active = well fitted activation curve with a large enough effect; note: potency is the fitted concentration of half-maximal effect; series mostly up to about 76 µM; % of control where 0% means no effect; nearly all actives have a fitted effect of over 35% in size
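Stably transfected U87-MG human glioma cells carrying a GRP78-based luminescent sensor were seeded at 1000 cells/well, pin-dosed with compounds and incubated 16 h. Luciferase reagent was then added, and end-point luminescence was read after 10 min at room temperature.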
D1 agonist: activates the human D1 dopamine receptor. HEK293 T-REx D1 cells, calcium flux, agonist mode. AID 504660. 360,000 tested, 1% active. activation, % at 2 µM; note: 0% is about no effect
Target sequence (P21728 whole entry, looked up): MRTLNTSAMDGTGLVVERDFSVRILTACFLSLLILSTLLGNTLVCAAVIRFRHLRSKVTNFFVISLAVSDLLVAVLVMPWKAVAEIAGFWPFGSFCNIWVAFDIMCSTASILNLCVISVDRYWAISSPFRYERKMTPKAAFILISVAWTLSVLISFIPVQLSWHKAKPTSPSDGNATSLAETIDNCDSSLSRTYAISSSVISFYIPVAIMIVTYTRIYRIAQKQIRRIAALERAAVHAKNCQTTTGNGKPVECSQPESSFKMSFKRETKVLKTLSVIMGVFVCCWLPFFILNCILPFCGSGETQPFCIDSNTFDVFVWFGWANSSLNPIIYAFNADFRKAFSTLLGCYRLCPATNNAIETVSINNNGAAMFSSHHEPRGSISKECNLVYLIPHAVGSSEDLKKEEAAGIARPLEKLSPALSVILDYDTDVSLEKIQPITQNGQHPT
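Agonism was scored from calcium flux recorded over 180 s (1 read/s) after pintool compound addition, following a 10-cycle baseline. Cells were inducible force-coupled HEK293 TREx D1, plated overnight at 30 C and loaded with no-wash calcium dye.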
D1 antagonist: human D1 dopamine receptor antagonism; 360,000 tested, 3.2% active; HEK293 TREx D1 cells, calcium flux, dopamine EC80; active compounds read low; activity change, negative = inhibition, % at 10 µM; AID 504652; in the data active = activity change below about -30%; note: % is set by controls: 0 for no effect and ±100 for the full control effect
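Cells carrying a force-coupled, tetracycline-inducible human D1 receptor report calcium flux. Each well gets a 10 s baseline, compound with 180 s monitoring, then an EC80 dopamine stimulus with a second 180 s kinetic read.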
D1 PAM: human D1 dopamine receptor positive modulation. P21728. HEK293 TREx D1 cells, calcium flux, dopamine EC20 potentiation. potentiation, % at 10 µM. 360,000 tested, 0.036% active. AID 504651; in the data active = potentiation above about 30%; note: 0% is about no effect
* hit, by the source's call. A selection: hits, their analogues and other compounds. The true share with any hit is near 4%. Cut-off read from the data, not from the text of the source, unless noted: active = activation above about 30%; inactive = the rest.

For Cc1ccc(C)c(C(C)NC(=S)NCc2ccc(F)cc2)c1 (configuration not stated) the results were TRHR agonist 0, TRHR enhancer 12, GRP78 ERSR act -5%, D1 agonist 93*, D1 antagonist 7 and D1 PAM 0.
COCCNC(=O)CCc1c(C)nc2c(-c3ccc(F)cc3)c(C)nn2c1C was read as TRHR agonist 0, TRHR enhancer -12, GRP78 ERSR act -3%, D1 agonist 1, D1 antagonist -22 and D1 PAM -7.
Screening CC(=O)Oc1ccc(/C=C2/Oc3ccccc3C2=O)cc1 returned TRHR agonist 3, TRHR enhancer -7, GRP78 ERSR act 1%, D1 agonist 12, D1 antagonist 11 and D1 PAM 1.
Cc1cccc(C(=O)NCC(=O)N2CCN(S(=O)(=O)c3ccccc3)CC2)c1 was read as TRHR agonist 0, TRHR enhancer 7, GRP78 ERSR act -2%, D1 agonist 4, D1 antagonist 0 and D1 PAM -2.
COc1ccccc1N1C(=O)C2C(C(=O)c3ccccc3)=NN(c3ccc(Br)cc3)C2C1=O (configuration not stated) was read as TRHR agonist 20, TRHR enhancer 0, GRP78 ERSR act -2%, D1 agonist 35*, D1 antagonist 5 and D1 PAM -2.
OCCN1CCN(c2nc(-c3ccccc3)c3cc(Br)ccc3n2)CC1 was read as TRHR agonist 0, TRHR enhancer 10, GRP78 ERSR act -4%, D1 agonist 45*, D1 antagonist 8 and D1 PAM 44*.
`O=C(NCc1ccccc1Cl)c1cc2ccccc2o1` gave TRHR agonist -2, TRHR enhancer 9, GRP78 ERSR act 2%, D1 agonist 34*, D1 antagonist -33* and D1 PAM -3.
Screening Cc1cc(N2CCN(c3nc4ccccc4s3)CC2)n2ncnc2n1 returned TRHR agonist 0, TRHR enhancer -1, GRP78 ERSR act -1%, D1 agonist 9, D1 antagonist -32* and D1 PAM -2.
`Cc1c(CNCCc2ccc(Cl)cc2)c(C(=O)O)c(C)n1Cc1ccccc1` gave TRHR agonist 0, TRHR enhancer -1, GRP78 ERSR act 6%, D1 agonist 4, D1 antagonist -4 and D1 PAM -2.
Screening COc1ccccc1OCC(O)Cn1c(=N)n(Cc2ccccc2)c2ccccc21 (configuration not stated) returned TRHR agonist -2, TRHR enhancer -3, GRP78 ERSR act -6%, D1 agonist 47*, D1 antagonist -62* and D1 PAM -9.
Cc1nc2ccccc2n1CCOc1ccccc1 was read as TRHR agonist 0, TRHR enhancer -2, GRP78 ERSR act 1%, D1 agonist 10, D1 antagonist -42* and D1 PAM 3.
For O=C(Oc1coc(CSc2ncccn2)cc1=O)c1ccc(Br)o1 the results were TRHR agonist 0, TRHR enhancer 0, GRP78 ERSR act -3%, D1 agonist 2, D1 antagonist -11 and D1 PAM -7.
Screening O=C(CN1C(=O)COc2ccccc21)NCCN1CCOCC1 returned TRHR agonist 1, TRHR enhancer -3, GRP78 ERSR act -2%, D1 agonist 0, D1 antagonist -18 and D1 PAM -9.
Screening CCSc1nnc(-c2ccccc2SC)o1 returned TRHR agonist 0, TRHR enhancer 3, GRP78 ERSR act 6%, D1 agonist 2, D1 antagonist 1 and D1 PAM 1.
CC(=O)c1ccc(S(=O)(=O)N2CCN(c3nc(-c4ccccc4)nc4ccccc34)CC2)cc1 was read as GRP78 ERSR act -3%.
`Cc1ccc(C(=O)NNC(=O)CCOc2cccc(C)c2)cc1` gave TRHR agonist 0, TRHR enhancer 1, GRP78 ERSR act -3%, D1 agonist 0, D1 antagonist -6 and D1 PAM 4.
`CCOc1ccccc1CN1CCN(Cc2c[nH]c3ccccc23)CC1CCO` (configuration not stated) gave TRHR agonist -1, TRHR enhancer -6, GRP78 ERSR act -5%, D1 agonist 2, D1 antagonist -9 and D1 PAM -7.

Screening data as filed in PubChem BioAssay.
